According to PubChem BioAssay AID1159580 (chemical genetic matrix, 2015):
In all, about 5,500 compounds went through this assay and about 2,000 (36%) were called active. About 18% were inconclusive and are not listed. Cut-off read from the data, not from the text of the source: active = normalized growth mostly below about 0.91 (no sharp cut-off); inconclusive = no clear call, values can overlap the other calls; inactive = mostly above about 0.92. The list shows a part of the results.

Assay: chemical genetic growth profiling, strain panel (AID 1159580);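 note: tested at 20 µM; growth read once vehicle control cultures reached saturation at 30 °C; 1 = growth at the plate median or of vehicle wells; lower values mean less growth of the strain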
Details: S. cerevisiae deletion strains, growth OD
[1] = locus YAR019C, strain CDC15, hits give low values
[2] = locus YBL105C, strain PKC1, hits give low values
[3] = locus YBR135W, strain CKS1, hits give low values
[4] = locus YBR136W, strain MEC1, hits give low values
[5] = locus YBR160W, strain CDC28, hits give low values
[6] = locus YDL017W, strain CDC7, hits give low values
[7] = locus YDL028C, strain MPS1, hits give low values
[8] = locus YDL101C, strain DUN1, hits give low values
[9] = locus YDL108W, strain KIN28, hits give low values
[10] = locus YDL132W, strain cdc53, hits give low values
[11] = locus YDL214C, strain PRR2, hits give low values
[12] = locus YDR052C, strain DBF4, hits give low values
[13] = locus YDR054C, strain cdc34, hits give low values
[14] = locus YDR226W, strain ADK1, hits give low values
[15] = locus YDR477W, strain SNF1, hits give low values
[16] = locus YER123W, strain YCK3, hits give low values
[17] = locus YER133W, strain GLC7, hits give low values
[18] = locus YFL009W, strain cdc4, hits give low values
[19] = locus YFL029C, strain CAK1, hits give low values
[20] = locus YFR003C, strain YPI1, hits give low values
[21] = locus YFR019W, strain FAB1, hits give low values
[22] = locus YFR028C, strain CDC14, hits give low values
[23] = locus YGR040W, strain KSS1, hits give low values
[24] = locus YGR052W, strain FMP48, hits give low values
[25] = locus YGR092W, strain DBF2, hits give low values
[26] = locus YHR030C, strain SLT2, hits give low values
[27] = locus YHR079C, strain IRE1, hits give low values
[28] = locus YHR082C, strain KSP1, hits give low values
[29] = locus YHR205W, strain SCH9, hits give low values
[30] = locus YIL147C, strain SLN1, hits give low values
[31] = locus YJL095W, strain BCK1, hits give low values
[32] = locus YJL128C, strain PBS2, hits give low values
[33] = locus YJL157C, strain FAR1, hits give low values
[34] = locus YJR016C, strain ILV3, hits give low values
[35] = locus YJR066W, strain TOR1 (second series), hits give low values
[36] = locus YJR066W, strain TOR1, hits give low values
[37] = locus YKL048C, strain ELM1, hits give low values
[38] = locus YKL067W, strain YNK1, hits give low values
[39] = locus YKL101W, strain HSL1, hits give low values
[40] = locus YKL193C, strain SDS22, hits give low values
[41] = locus YKL203C, strain TOR2, hits give low values
[42] = locus YLR113W, strain HOG1, hits give low values
[43] = locus YLR133W, strain CKI1, hits give low values
[44] = locus YLR403W, strain SFP1, hits give low values
[45] = locus YML070W, strain DAK1, hits give low values
[46] = locus YMR001C, strain CDC5, hits give low values
[47] = locus YMR205C, strain PFK2 (second series), hits give low values
[48] = locus YMR277W, strain FCP1, hits give low values
[49] = locus YNL006W, strain LST8, hits give low values
[50] = locus YNL020C, strain ARK1, hits give low values
[51] = locus YNL161W, strain CBK1, hits give low values
[52] = locus YNL183C, strain NPR1, hits give low values
[53] = locus YNL207W, strain RIO2, hits give low values
[54] = locus YNL222W, strain SSU72, hits give low values
[55] = locus YNL307C, strain MCK1 (second series), hits give low values
[56] = locus YOL078W, strain AVO1, hits give low values
[57] = locus YOL136C, strain PFK27, hits give low values
[58] = locus YOR061W, strain CKA2, hits give low values
[59] = locus YOR119C, strain RIO1, hits give low values
[60] = locus YOR231W, strain MKK1, hits give low values
[61] = locus YOR329C, strain SCD5, hits give low values
[62] = locus YPL031C, strain PHO85, hits give low values
[63] = locus YPL153C, strain RAD53, hits give low values
[64] = locus YPL204W, strain HRR25, hits give low values
[65] = locus YPL209C, strain IPL1, hits give low values
[66] = locus YPL256C, strain CLN2, hits give low values
[67] = locus YPR025C, strain CCL1, hits give low values
[68] = locus YPR106W, strain ISR1, hits give low values
[69] = locus YPR111W, strain DBF20, hits give low values
[70] = strain NNK1, hits give low values
[71] = strain TSCII, hits give low values

Measured: normalized growth

O=C(/C=C/Sc1nc2ccccc2s1)c1ccc(Cl)cc1
inactive: [1] 0.977 | [2] 0.972 | [3] 0.983 | [4] 0.986 | [5] 0.983 | [6] 0.983 | [7] 0.987 | [8] 0.975 | [9] 0.985 | [10] 0.983 | [11] 0.894 | [12] 0.99 | [13] 0.969 | [14] 0.981 | [15] 0.926 | [16] 0.872 | [17] 0.911 | [18] 0.98 | [19] 0.977 | [20] 0.981 | [21] 0.932 | [22] 0.986 | [23] 0.941 | [24] 0.92 | [25] 0.925 | [27] 0.78 | [28] 0.932 | [29] 0.743 | [30] 0.99 | [31] 0.854 | [32] 0.954 | [33] 0.896 | [34] 0.985 | [35] 0.808 | [36] 0.893 | [37] 0.958 | [38] 0.909 | [39] 0.927 | [40] 0.986 | [41] 0.975 | [43] 0.905 | [44] 0.901 | [45] 0.877 | [46] 0.978 | [47] 0.936 | [48] 0.988 | [49] 0.979 | [50] 0.911 | [51] 0.962 | [52] 0.923 | [53] 0.988 | [54] 0.981 | [55] 0.92 | [56] 0.981 | [57] 0.83 | [58] 0.953 | [59] 0.996 | [60] 0.811 | [61] 0.972 | [62] 0.912 | [63] 0.942 | [64] 0.882 | [65] 0.979 | [67] 0.972 | [68] 0.985 | [69] 0.979 | [70] 0.981 | [71] 0.983
active: [26] 0.697 | [42] 0.593 | [66] 0.72

OC(=Cc1nc2ccccc2nc1C=C(O)c1ccc(Cl)cc1)c1ccc(Cl)cc1
inactive: [1] 0.993 | [2] 0.974 | [3] 0.983 | [4] 0.967 | [5] 0.984 | [6] 0.98 | [7] 0.97 | [8] 0.977 | [9] 0.961 | [10] 0.995 | [11] 0.895 | [12] 0.981 | [13] 0.972 | [14] 0.969 | [15] 0.856 | [16] 0.85 | [17] 0.9 | [18] 0.976 | [19] 0.976 | [20] 0.978 | [21] 0.918 | [22] 0.987 | [23] 0.855 | [24] 0.903 | [25] 0.793 | [26] 0.874 | [27] 0.96 | [28] 0.851 | [29] 0.882 | [30] 0.958 | [31] 0.933 | [32] 0.965 | [33] 0.84 | [34] 0.977 | [35] 0.852 | [36] 0.889 | [37] 0.868 | [38] 0.871 | [39] 0.8 | [40] 1 | [41] 0.932 | [42] 0.902 | [43] 0.884 | [44] 0.904 | [45] 0.855 | [46] 0.992 | [47] 0.859 | [48] 0.977 | [49] 0.982 | [50] 0.851 | [51] 0.983 | [52] 0.921 | [53] 0.966 | [54] 0.982 | [55] 0.823 | [56] 0.982 | [57] 0.867 | [58] 0.769 | [59] 0.921 | [60] 0.936 | [61] 0.983 | [62] 0.843 | [63] 0.862 | [64] 0.89 | [65] 0.979 | [66] 0.941 | [67] 0.979 | [68] 0.962 | [69] 0.954 | [70] 0.96 | [71] 0.989

CCOC(=O)Nc1nc2ccccc2[nH]1
inactive: locus YAL021C, strain ccr4, hits give low values 0.936 | locus YAL026C, strain drs2, hits give low values 0.977 | locus YAL030W, strain snc1, hits give low values 0.96 | locus YBL061C, strain skt5, hits give low values 0.982 | locus YBR009C, strain hhf1, hits give low values 0.967 | locus YBR023C, strain chs3, hits give low values 0.995 | locus YBR171W, strain sec66, hits give low values 0.965 | locus YBR231C, strain swc5, hits give low values 0.988 | locus YBR279W, strain paf1, hits give low values 0.991 | locus YCL011C, strain gbp2, hits give low values 0.979 | locus YCL016C, strain dcc1, hits give low values 0.995 | locus YCL061C, strain MRC1, hits give low values 0.992 | locus YCL069W, strain vba3, hits give low values 0.992 | locus YCR088W, strain abp1, hits give low values 0.99 | locus YDL005C, strain med2, hits give low values 0.994 | locus YDL040C, strain nat1, hits give low values 0.994 | locus YDR001C, strain nth1, hits give low values 0.97 | locus YDR069C, strain doa4, hits give low values 0.902 | locus YDR137W, strain rgp1, hits give low values 0.865 | locus YDR159W, strain sac3, hits give low values 0.979 | locus YDR195W, strain ref2 1.13 | locus YDR297W, strain sur2, hits give low values 0.964 | locus YDR334W, strain swr1, hits give low values 0.947 | locus YDR335W, strain msn5, hits give low values 0.989 | locus YDR392W, strain spt3, hits give low values 0.972 | locus YEL003W, strain gim4, hits give low values 0.972 | locus YEL037C, strain rad23, hits give low values 0.984 | locus YEL061C, strain CIN8 (second series), hits give low values 0.983 | locus YER015W, strain faa2, hits give low values 0.972 | locus YER016W, strain bim1, hits give low values 0.994 | locus YER111C, strain swi4, hits give low values 0.991 | locus YER155C, strain BEM2 (second series), hits give low values 0.977 | locus YFR010W, strain ubp6, hits give low values 0.937 | locus YGL167C, strain pmr1, hits give low values 0.984 | locus YGL173C, strain kem1, hits give low values 0.953 | locus YGL227W, strain vid30, hits give low values 0.986 | locus YGL240W, strain doc1, hits give low values 0.941 | locus YGL253W, strain hxk2, hits give low values 0.982 | locus YHR013C, strain ard1, hits give low values 0.956 | locus YHR027C, strain rpn1, hits give low values 0.962 | [26] 0.969 | [27] 0.976 | locus YHR142W, strain chs7, hits give low values 0.986 | locus YJL092W, strain hpr5, hits give low values 0.999 | locus YJL095W, strain BCK1 (second series), hits give low values 0.975 | [31] 0.987 | locus YJL115W, strain asf1, hits give low values 0.961 | locus YJL129C, strain trk1, hits give low values 1.03 | locus YJL154C, strain vps35, hits give low values 0.982 | locus YJL164C, strain tpk1, hits give low values 0.986 | locus YJL166W, strain qcr8, hits give low values 0.977 | locus YJL187C, strain SWE1, hits give low values 0.988 | [36] 0.923 | locus YKL160W, strain elf1, hits give low values 0.985 | locus YKR026C, strain gcn3, hits give low values 0.996 | locus YKR091W, strain srl3, hits give low values 0.987 | locus YLL001W, strain dnm1, hits give low values 0.987 | locus YLL026W, hits give low values 0.974 | locus YLL041C, strain sdh2, hits give low values 0.978 | locus YLR027C, strain aat2, hits give low values 0.985 | [42] 1.03 | locus YLR221C, strain rsa3, hits give low values 0.988 | locus YLR258W, strain gsy2, hits give low values 0.984 | locus YLR262C, strain YPT6 (second series), hits give low values 0.933 | locus YLR320W, strain mms22, hits give low values 0.966 | locus YLR342W, strain FKS1, hits give low values 0.988 | locus YLR357W, strain rsc2, hits give low values 0.92 | locus YLR370C, strain arc18, hits give low values 0.986 | locus YLR384C, strain iki3, hits give low values 0.978 | locus YML120C, strain ndi1, hits give low values 0.998 | locus YMR058W, strain fet3, hits give low values 0.968 | locus YMR125W, strain sto1, hits give low values 1 | locus YMR129W, hits give low values 0.981 | locus YMR205C, strain PFK2, hits give low values 0.904 | locus YMR231W, strain pep5, hits give low values 0.989 | locus YNL071W, strain lat1, hits give low values 0.985 | [52] 0.942 | locus YNL209W, strain ssb2, hits give low values 0.971 | locus YNL248C, strain rpa49, hits give low values 0.998 | locus YNL322C, strain KRE1 (second series), hits give low values 0.983 | locus YNR049C, strain mso1, hits give low values 0.983 | locus YOR001W, strain rrp6, hits give low values 0.97 | locus YOR070C, strain gyp1, hits give low values 0.983 | locus YOR080W, strain dia2, hits give low values 0.971 | locus YOR083W, strain WHI5, hits give low values 0.974 | locus YOR106W, strain vam3, hits give low values 0.927 | [60] 0.954 | locus YOR265W, strain rbl2, hits give low values 0.987 | locus YOR270C, strain vph1, hits give low values 0.868 | locus YOR290C, strain snf2, hits give low values 0.895 | locus YPL051W, strain arl3, hits give low values 0.987 | locus YPL078C, strain atp4, hits give low values 0.986 | locus YPL106C, strain sse1, hits give low values 0.956 | locus YPL240C, strain hsp82, hits give low values 0.991 | [66] 0.987
